# Tests used:
# Conditions in all cases: concentration: 1 μM, replicates: in singlicate; n = 1
# ERBB2 = tested on: ERBB2
# ERBB3 = tested on: ERBB3
# ERBB4 = tested on: ERBB4
# ERK1 = tested on: T1, ERK1
# T1 construct: gene MAPK3
# ERK2 = tested on: T2, ERK2
# T2 construct: gene MAPK1
# ERK3 = tested on: T3, ERK3
# T3 construct: gene MAPK6
# ERK4 = tested on: T4, ERK4
# T4 construct: gene MAPK4
# ERK5 = tested on: T5, ERK5
# T5 construct: gene MAPK7
# ERK8 = tested on: T6, ERK8
# T6 construct: gene MAPK15
# ERN1 = tested on: ERN1
# 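Further: KINOMEscan kinase panel screen.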
Compound,%Inh (ERBB2),%Inh (ERBB3),%Inh (ERBB4),%Inh (ERK1),%Inh (ERK2),%Inh (ERK3),%Inh (ERK4),%Inh (ERK5),%Inh (ERK8),%Inh (ERN1)
O=C(Nc1n[nH]c2cc(-c3cccc(F)c3F)ccc12)C1CC1 [SB-733894],0%,0%,27%,0%,0%,0%,0%,11%,28%,5%
Fc1cc(Cl)ccc1Nc1ccnc2cc(I)ccc12 [GW551191],32%,31%,30%,0%,0%,5%,24%,0%,0%,2%
COc1ccccc1-c1ccc2c(NC(=O)C3CC3)n[nH]c2n1 [SB-711239],0%,22%,23%,3%,3%,0%,0%,0%,0%,0%
Cc1ccc(C(=O)Nc2ccc(Nc3ccnc4cc(-c5ccccn5)ccc34)cc2O)cc1.Cl [GW440146],38%,0%,31%,5%,0%,0%,10%,0%,0%,0%
Cc1csc(-c2nc(Nc3ccncc3)c3ccccc3n2)n1 [GW869640],36%,40%,0%,13%,17%,4%,0%,0%,32%,27%
CC1=C(C(=O)Nc2cc3cn[nH]c3cc2F)C(c2ccc(C(F)(F)F)cc2)CC(=O)N1 (centres unmarked) [GSK429286],9%,0%,63%,8%,0%,14%,10%,0%,0%,2%
Fc1cccc(COc2nnc(-c3ccc4c(c3)CCO4)o2)c1,3%,13%,0%,0%,13%,0%,0%,8%,0%,15%
Cl.NC(=O)c1cccc(Nc2nccc(Nc3ccc(Oc4cccc(Cl)c4)c(Cl)c3)n2)c1 [GW659008],79%,82%,55%,3%,0%,15%,0%,61%,0%,19%
Cc1nnc(-c2ccc3occ(-c4ccc(S(C)=O)cc4)c3c2)[nH]1 (centres unmarked),16%,6%,5%,0%,8%,13%,0%,0%,0%,35%
Cc1cc(N2Cc3ccccc3C2)nc(Nc2ccc(S(=O)(=O)N3CCOCC3)cc2)n1.Cl [GSK1669917],0%,0%,26%,0%,0%,0%,19%,0%,0%,0%
O=C1NC(=O)C(N2CCc3ccccc32)=C1c1ccccc1Cl [SB-373598],26%,0%,0%,17%,0%,23%,11%,0%,0%,13%
CN(C)CCN(C)C(=O)c1cc(-c2ccncc2)c(-c2ccc(Cl)c(O)c2)o1.Cl.Cl [SB-710397],53%,26%,33%,2%,0%,0%,0%,0%,0%,0%
CC(=O)Nc1nc2cnc(Nc3cc(NC(=O)c4cccc(CCC#N)c4)ccc3C)nc2s1,6%,7%,14%,0%,21%,4%,3%,3%,0%,0%
COC(=O)c1c(-c2ccccc2)c2cc(C(=O)O)ccc2c(=O)n1Cc1ccccc1,0%,0%,2%,0%,16%,0%,0%,0%,0%,0%
Nc1nc(-c2nccs2)c(-c2ccnc3ccccc23)s1 [GW693542],36%,0%,27%,6%,0%,0%,18%,0%,0%,0%
Nc1ncnc2[nH]c(-c3ccccc3)nc12 [AH5015],14%,0%,0%,4%,0%,0%,0%,0%,31%,12%
COc1cccc(-c2cc(-c3c[nH]nc3-c3ccccn3)ccn2)c1 [GW680338],5%,17%,0%,4%,0%,16%,8%,0%,0%,0%

# Reference: PMC5540273 (PLoS ONE, 2017)
